Test: differential killing of epithelial or mesenchymal cells, primary screen, imaging, PC-3E GFP, TEM4-18 mCherry, co-culture (AID 1345086);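 further: cells exposed to compound for 72 h before imaging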
Details: imaging cell counts, measured here: mesenchymal TEM4-18 mCherry cell survival, at 1 µM

SMILES	normalised cell number
O=C(Cc1ccccc1)NCC1O[C@@H](OC2C(NC(=O)Cc3ccccc3)C[C@@H](NC(=O)Cc3ccccc3)[C@H](OC3OC(COS(=O)(=O)O)[C@@H](OS(=O)(=O)O)[C@H](NC(=O)Cc4ccccc4)[C@H]3OS(=O)(=O)O)[C@H]2OS(=O)(=O)O)[C@H](OS(=O)(=O)O)[C@@H](OS(=O)(=O)O)C1OS(=O)(=O)O (some centres undefined)	1.03
COC1=N[C@@](OC)(C(C)C)C(=O)N[C@@]1(O)[C@H](O)c1ccccc1	0.96
Nc1nc2c(c(=O)[nH]1)NC(CNc1ccc(C(=O)NC(CCC(=O)O)C(=O)O)cc1)=CN2 (centres undefined)	0.99
CO[C@H]1/C=C/C[C@@H](C)OC(=O)c2c(O)cc(O)cc2CC(=O)CCC1	0.98
CCCC1=CC(=O)[C@H](O)[C@H]1O	1.02
COC(=O)/C(=C1\OC(=O)C(c2ccccc2)=C1O)c1ccccc1	1.11
CC(C)CCCC(C)C1CCC2C3CC[C@H]4C[C@@H](O)CC[C@]4(C)C3CC[C@]12C (some centres undefined)	1.1
C#C[C@]1(O)CCC2C3CCC4=CC(=O)CC[C@@H]4C3CCC21CC (some centres undefined)	1.21
CC1COc2c(N)c(F)cc3c(=O)c(C(=O)O)cn1c23 (centres undefined)	1.01
CO[C@H]1C[C@H](O[C@H]2[C@H](C)[C@@H](O[C@@H]3O[C@H](C)C[C@H](N(C)C)[C@H]3O)[C@@H](C)C[C@]3(CO3)C(=O)[C@H](C)[C@@H](O)[C@@H](C)[C@@H](C)OC(=O)[C@@H]2C)O[C@@H](C)[C@@H]1O	0.97
CC(C)=CCC/C(C)=C\CC1=C(C)C(=O)c2ccccc2C1=O	1.09
CO/N=C1/C[C@]2(C[C@@H]3C[C@@H](C/C=C(\C)C[C@@H](C)/C=C/C=C4\COC5[C@H](O)C(C)=C[C@@H](C(=O)O3)[C@]45O)O2)O[C@H](/C(C)=C/C(C)C)[C@H]1C (some centres undefined)	1.32
Cc1ccc(S[C@H]2OC(COCc3ccccc3)C(OC(=O)CCC(=O)O)[C@@H]3OC(=O)N[C@H]23)cc1 (some centres undefined)	1.1
C#C[C@H](O)COc1ccc(C(=O)O)cc1	0.68
CC1=CO[C@]2(C1=O)[C@H]1C(=O)O[C@]3(C[C@@H]2C)C(C)=CC(=O)O[C@]13O	0.99
COc1c(F)c(F)cc2c(=O)c(C(=O)NO)cn(C3CC3)c12	1.04
Nc1nc(Cl)nc2c1ncn2C1O[C@H](CO)[C@@H](O)[C@@H]1F (some centres undefined)	0.39

SMILES	normalised cell number
CC(C)CCCC(C)C1CCC2C3CC[C@H]4CCCC[C@]4(C)C3CC[C@]12C (some centres undefined)	0.99
O=C(O)CCc1ccccc1O	1.07
CC(CC(=O)N1C(=O)OC[C@H]1c1ccccc1)N1CCSC1=S (some centres undefined)	1.08
CC(=O)OCC1=C[C@]2(O)CC3=C(CC24O[C@@H]4C1=O)[C@@]1(C)CCCC(C)(C)[C@@H]1CC3 (some centres undefined)	0.94
COC(=O)NC1[C@@H](O)C(O)C(CO)O[C@H]1Sc1ccccc1 (some centres undefined)	0.96
CC(CCC(=O)O)[C@H]1CCC2C3CC[C@@H]4CCCC[C@]4(C)C3CC[C@@]21C (some centres undefined)	1.04
COc1cc2c(cc1OC)C1C(=O)c3c(O)cc4c(c3OC1CO2)C=CC(C)(C)O4 (centres undefined)	0.66
Clc1ccc(Br)cc1OCC1CCCNC1 (centres undefined)	1.17
C=CC(C)(C)c1cc(O)ccc1OC1OC(CO)C(O)C(O)C1O (centres undefined)	0.94
CC1(C)C[C@@H]2C(=O)CC[C@@H]3O[C@]3(C)CC[C@H]21	0.85
COC(=O)C1O[C@H](Sc2ccccc2)[C@@H](OC(=O)c2ccccc2)[C@@H](OC(=O)c2ccccc2)C1O (some centres undefined)	1
Cc1c(O)c(O)cc2oc3cc(O)cc(O)c3c(=O)c12	1.12
COC(=O)/C=C/C(C)=C/C=C/C(C)=C/C=C/C=C(C)/C=C/C=C(C)/C=C/C(=O)O	1.05
COC(=O)CNC(=O)c1ccc([C@H](O)c2ccccc2)cn1	0.87
O=C(O)CCC(=O)OC1C(CO)O[C@H](Sc2ccccc2)[C@H]2NC(=O)O[C@@H]12 (some centres undefined)	1.06
CC(C)(C)OC(=O)NCCCC(NC(=O)C(Cc1ccccc1)NC(=O)OC(C)(C)C)C(=O)O (centres undefined)	1.1
CC(=O)OC1(C)CC[C@@]23CC1C(C)(C)[C@@H]2CC[C@H]3C (some centres undefined)	1.15

Source: PubChem BioAssay
